Cav3 T inh = blocks human Cav3.2 T-type calcium channel; O95180; Cav3.2-expressing cells, Fluo-4 calcium fluorescence FDSS; active compounds read low; B-score at 10 µM; 100,000 compounds, 4% hits; AID 449739;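 active = single-dose well whose peak fluorescence ratio is a statistical outlier from its plate by either plate-standardised score or position-corrected B-score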
Target sequence (O95180 whole entry, looked up): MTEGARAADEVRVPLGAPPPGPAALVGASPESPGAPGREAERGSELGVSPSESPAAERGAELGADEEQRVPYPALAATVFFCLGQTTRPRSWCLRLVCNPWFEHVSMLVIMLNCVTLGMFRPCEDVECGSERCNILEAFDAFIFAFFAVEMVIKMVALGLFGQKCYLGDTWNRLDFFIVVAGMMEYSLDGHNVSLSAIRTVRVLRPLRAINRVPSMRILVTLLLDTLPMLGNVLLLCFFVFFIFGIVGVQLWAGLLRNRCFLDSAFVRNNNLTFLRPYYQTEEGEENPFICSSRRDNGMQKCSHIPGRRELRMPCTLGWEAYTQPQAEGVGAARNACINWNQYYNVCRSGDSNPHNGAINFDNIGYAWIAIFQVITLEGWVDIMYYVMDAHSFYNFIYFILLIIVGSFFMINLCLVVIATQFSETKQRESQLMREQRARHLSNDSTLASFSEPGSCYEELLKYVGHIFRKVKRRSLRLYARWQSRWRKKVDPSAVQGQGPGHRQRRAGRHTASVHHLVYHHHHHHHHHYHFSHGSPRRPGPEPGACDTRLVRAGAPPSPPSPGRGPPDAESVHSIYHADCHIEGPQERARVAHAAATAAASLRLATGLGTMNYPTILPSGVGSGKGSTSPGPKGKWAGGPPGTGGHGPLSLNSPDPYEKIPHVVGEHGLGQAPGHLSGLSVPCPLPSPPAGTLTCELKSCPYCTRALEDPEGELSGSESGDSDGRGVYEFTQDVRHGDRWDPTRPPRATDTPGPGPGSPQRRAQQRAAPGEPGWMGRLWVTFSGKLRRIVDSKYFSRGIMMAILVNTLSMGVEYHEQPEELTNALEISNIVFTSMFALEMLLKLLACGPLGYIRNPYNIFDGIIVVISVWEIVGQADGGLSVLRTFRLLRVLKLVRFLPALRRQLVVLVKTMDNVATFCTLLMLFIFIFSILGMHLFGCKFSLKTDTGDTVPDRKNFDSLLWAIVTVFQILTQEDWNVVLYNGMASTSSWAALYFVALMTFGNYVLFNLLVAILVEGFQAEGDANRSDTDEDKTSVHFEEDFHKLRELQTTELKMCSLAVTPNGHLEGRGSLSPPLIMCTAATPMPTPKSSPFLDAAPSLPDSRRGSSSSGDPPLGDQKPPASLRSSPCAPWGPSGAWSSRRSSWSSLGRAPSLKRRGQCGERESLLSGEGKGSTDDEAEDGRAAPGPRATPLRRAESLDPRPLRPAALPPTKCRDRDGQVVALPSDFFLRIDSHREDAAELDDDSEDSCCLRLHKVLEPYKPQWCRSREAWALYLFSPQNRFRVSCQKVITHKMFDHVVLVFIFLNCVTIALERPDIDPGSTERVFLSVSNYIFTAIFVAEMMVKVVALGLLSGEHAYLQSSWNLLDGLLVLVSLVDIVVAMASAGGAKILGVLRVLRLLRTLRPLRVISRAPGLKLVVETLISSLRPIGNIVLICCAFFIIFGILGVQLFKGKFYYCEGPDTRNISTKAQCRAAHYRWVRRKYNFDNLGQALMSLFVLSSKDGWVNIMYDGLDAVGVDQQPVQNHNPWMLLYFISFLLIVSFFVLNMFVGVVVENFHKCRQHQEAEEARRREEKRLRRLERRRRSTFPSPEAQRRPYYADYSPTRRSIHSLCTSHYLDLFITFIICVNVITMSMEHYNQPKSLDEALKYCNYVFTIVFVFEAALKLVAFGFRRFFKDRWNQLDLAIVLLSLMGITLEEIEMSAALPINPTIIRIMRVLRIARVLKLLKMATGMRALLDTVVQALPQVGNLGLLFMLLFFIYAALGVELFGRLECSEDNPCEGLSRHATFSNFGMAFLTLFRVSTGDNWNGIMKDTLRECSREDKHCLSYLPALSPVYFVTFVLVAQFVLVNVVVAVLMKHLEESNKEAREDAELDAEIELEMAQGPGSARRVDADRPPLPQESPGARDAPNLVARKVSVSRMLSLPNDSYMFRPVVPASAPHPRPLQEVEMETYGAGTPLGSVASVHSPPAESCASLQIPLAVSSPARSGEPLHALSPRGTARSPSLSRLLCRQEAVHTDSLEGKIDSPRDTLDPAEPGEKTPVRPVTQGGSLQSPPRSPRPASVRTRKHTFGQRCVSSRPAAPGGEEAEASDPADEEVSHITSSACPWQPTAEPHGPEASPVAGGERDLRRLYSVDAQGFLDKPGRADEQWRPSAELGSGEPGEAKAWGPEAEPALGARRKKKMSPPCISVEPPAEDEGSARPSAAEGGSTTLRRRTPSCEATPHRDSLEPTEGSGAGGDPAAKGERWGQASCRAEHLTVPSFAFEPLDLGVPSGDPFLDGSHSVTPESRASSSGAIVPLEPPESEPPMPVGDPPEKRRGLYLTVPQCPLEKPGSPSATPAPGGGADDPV
DAT uptake mod = human DAT dopamine uptake with cocaine, either direction. Q01959. LLC-PK1 hDAT cells, [14C]-dopamine uptake with cocaine IC80; actives deviate in either direction. B-score at 10 µM. 110,000 compounds, 1.3% hits. AID 449768;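 active = Z score or B-score, a plate-position-corrected score, falls beyond the plate's 99.7% confidence bounds, in either direction; inactive = both scores lie inside the 99.7% bounds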;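 also: scored against the spread of the other compound wells on the same plate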
PLAP activator = activates human placental alkaline phosphatase | P05187 | purified PLAP enzyme, luminescent substrate read-out; active compounds read high | activation fold at 20 µM | 96,000 compounds, 1.2% hits | AID 696; in the data active = activation fold above about 2
PostGolgi ctrl = yeast control strain growth, post-Golgi counter-screen; efflux-deficient yeast background strain, growth absorbance A615, 16 h; inhibition, % at 10 µM; 98,000 compounds, 5% hits; AID 738
PostGolgi yeast = growth inhibition of a yeast mutant, post-Golgi transport screen; post-Golgi transport phenotypic cell assay; inhibition, % at 10 µM; 98,000 compounds, 0.9% hits; AID 739;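 also: yeast cells grown in 1536-well plates; yeast grown about 18 h at 30C before absorbance read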
D1 mod = D1 dopamine receptor (human) allosteric modulation. 58,000 compounds, 5.9% hits. B-score at 10 µM. P21728. HEK293 D1, CRE-luciferase, dopamine EC30 potentiation; actives deviate in either direction;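 active = luminescence count or its row- and column-corrected plate score outside the 99.7% band of the plate's sample wells, on either side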
D1 PAM confirm = confirmation of human D1 dopamine receptor allosteric modulators. HEK293 D1 CRE-luciferase, dopamine EC30 potentiation; active compounds read high. luminescence at 10 µM. 2,200 compounds, 88% hits. shares compounds with D1 mod;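 active = luminescence in either of two replicates above the same-plate mean plus 3 SD of the low-dose dopamine control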
D1 no dopamine = D1 (human) signaling in absence of dopamine; shares compounds with D1 mod; HEK293 D1 CRE-luciferase, luminescence, no dopamine; active compounds read high; luminescence at 10 µM; 1,900 compounds, 0.8% hits; AID 646; in the data active = luminescence above about 3900
Isoprot counter = isoproterenol response counter-screen activity for D1 modulators | HEK293 D1 CRE-luciferase, isoproterenol EC30 counter-screen | 2,200 compounds, 63% hits | calls only at 10 µM | shares compounds with D1 mod;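 active = luminescence in either replicate above plate mean of wells with a partly effective reference agonist dose plus 3 SD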;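 also: isoproterenol raises cAMP through native beta-adrenoceptor Gs so signal bypasses D1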
* = called active by the depositor; i = inactive; x = no result shown; + = active, no number. Rows were chosen to be rich in hits. Some 12% of all compounds tested hit in one or more screens of this group. Rule as the data show it, unless noted: active = inhibition above about 30%; inactive = the rest.

SMILES	Cav3 T inh	DAT uptake mod	PLAP activator	PostGolgi ctrl	PostGolgi yeast	D1 mod	D1 PAM confirm	D1 no dopamine	Isoprot counter
CCc1ccc2nc(SCC(=O)N(CC)CC)c(C#N)cc2c1	0.21	-0.902	0.9	8.0	-6.2	3.13*	8128*	1728	+
CCOC(=O)c1ccccc1NC1CC(=O)N(c2ccccc2C)C1=O (stereo not drawn)	-1.73	0.811	1.2	3.2	11.5	0.695	x	x	x
CCOC(=O)N1CCN(C(=S)Nc2cccc(C)c2)CC1	0.593	0.396	0.9	-3.4	-7.0	x	x	x	x
Cc1cc(NC(=O)c2sccc2C)n(-c2cccc(Cl)c2)n1	-0.798	1.29	1.4	14.6	-6.8	4.87*	12892*	1740	+
O=C(CN1C(=O)CCC1=O)Nc1nc(-c2ccc(Cl)s2)cs1	x	x	x	x	x	-0.752	x	x	x
CCOC(=O)c1c(C)c2c(n1C)CCC/C2=N\O	-0.432	0.0163	0.8	5.4	-0.2	6.5*	9680*	1536	+
COc1ccc(CC(NC(C)=O)C(=O)NC2CCN(c3nc(C)cc(C)c3C#N)CC2)c(OC)c1 (stereo not drawn)	0.475	2.41	1.6	2.4	4.7	0.906	x	x	x
C/C(Cl)=C\Cn1c(N2CCCC2)nc2c1c(=O)[nH]c(=O)n2C	3.49*	1.2	0.9	29.7	-3.4	10.5*	16008*	2192	+
CC(=O)c1ccc(NS(=O)(=O)c2ccc(CC(C)C)cc2)cc1	-2.52	-0.308	1.2	-5.0	-3.0	x	x	x	x
COC(=O)c1ccc(CSc2nc3ccccc3c(=O)n2Cc2ccco2)o1	-2.49	-0.0834	1.4	33.7*	-7.2	6.49*	9240*	1456	+
CCOc1ccc(-c2nc(CSCC(=O)N3CCN(C(=O)c4ccco4)CC3)c(C)o2)cc1	0.666	0.753	1.7	1.2	-0.8	3.63*	5924	1480	+
CCCCCn1c(Sc2nc3ccccc3s2)nc2c1c(=O)[nH]c(=O)n2C	-1.58	1.41	1.5	34.7*	1.5	16.6*	22672*	1660	+
C#Cc1ccc([C@H]2C=C(C(=O)NCc3ccccc3)O[C@@H](OCc3ccc(CO)cc3)C2)cc1	-0.0548	0.673	x	x	x	x	x	x	x
CCOC(=O)c1cccc(NC(=O)CCc2nc(-c3ccccc3F)no2)c1	-0.303	-1.86	0.9	5.0	-8.0	3.03*	7612	2088	i
Cc1cc(NC(=O)c2ccccc2F)n(-c2nc3ccccc3[nH]2)n1	-0.187	-1.25	1.1	17.2	-3.3	3.88	x	x	x
CCCCCn1c(C(C)NC(=O)CCC)nc2ccccc21 (stereo not drawn)	0.742	-0.287	1.2	2.6	7.5	-0.288	x	x	x
O=C(CN1C(=O)c2ccccc2S1(=O)=O)NCc1ccc2c(c1)OCO2	0.348	-0.838	x	x	x	x	x	x	x
CCCCCn1c(Sc2ncccn2)nc2c1c(=O)[nH]c(=O)n2C	1.24	0.235	x	-0.9	11.4	19.5*	25988*	1676	+
COc1ccc(-c2csc(Nc3ncccc3C)n2)cc1OC	-0.0911	1.62	1	-2.4	0.5	x	x	x	x
CCc1cccc(C)c1NC(=O)C1=C(C(=O)O)CCCC1	0.153	0.541	1	11.7	2.0	0.0462	x	x	x
CCOC(=O)N1CCC(NC(=O)CCC(=O)N2CC(C)Oc3ccc(Cl)cc32)CC1 (stereo not drawn)	-0.29	-0.381	1.5	2.9	0.9	0.465	x	x	x
COC(=O)CSc1nc2sc(C)c(C)c2c(=O)n1C	0.471	1.11	0.8	23.0	-2.6	6.11*	7584*	848	+
COC(=O)CSc1nc2sc3c(c2c(=O)n1-c1ccccc1)CCN(C)C3	0.268	-0.256	1.3	7.0	6.8	17*	10640*	1480	+
Cc1ccc(CNC(=O)C2CCCN(S(=O)(=O)c3c(C)noc3C)C2)cc1 (stereo not drawn)	0.617	-1.72	0.8	-1.7	-2.2	x	x	x	x
CCOC(=O)c1sc(NC(=O)c2cc3c(C)nn(-c4ccccc4)c3s2)nc1C	x	x	1.1	x	x	0.385	x	x	x
SMILES	Cav3 T inh	DAT uptake mod	PLAP activator	PostGolgi ctrl	PostGolgi yeast	D1 mod	D1 PAM confirm	D1 no dopamine	Isoprot counter
CCn1c(CNC(=O)COC)nc2ccccc21	0.0216	-0.44	1	6.4	-2.5	-0.0212	x	x	x
COc1ccc(C(=O)NCc2cn3c(C)csc3n2)cc1OC	1.04	0.0323	x	11.6	-0.9	8.31*	15440*	1644	+
CC(C)(C)NC(=O)CN(Cc1cccs1)C(=O)CCC(=O)Nc1nccs1	0.0576	-2.09	1	-8.1	-7.4	x	x	x	x
COC(=O)c1ccc(CSc2nc3c(cnn3-c3ccccc3)c(=O)[nH]2)o1	-0.883	-2.17	x	1.2	-3.6	6.47*	12392*	1648	+
COc1ccc(-c2c3c(=O)n(C)c(=O)n(C)c3cn2-c2cc(OC)ccc2OC)cc1	1.09	2.09	1.4	0.0	3.0	6.01*	8244*	1200	+
COc1ccc(-c2cc(C(=O)N3CCCCC3)no2)cc1OC	0.151	-0.339	1.1	6.3	11.5	9.48*	14812*	x	+
C/C(Cl)=C/Cn1c(N2CCCC2)nc2c1c(=O)n(C)c(=O)n2C	2.48	0.107	1.5	-0.5	21.1	8.45*	7912*	x	i
Fc1ccc(N2CCN(c3ncnc4c3nnn4Cc3ccccc3Cl)CC2)cc1	-0.719	0.31	x	x	x	x	x	x	x
O=C(CCc1ccc(Oc2cc([N+](=O)[O-])cc([N+](=O)[O-])c2)cc1)N1CCCCC1	-1.31	1.65	1.4	19.6	6.1	x	x	x	x
C=C(C)Cn1c(CCCNC(=O)CCC)nc2ccccc21	0.588	-0.132	1	4.3	-13.7	0.838	x	x	x
Cc1ccc(Nc2nc(N)nc(CC#N)n2)cc1	0.161	-0.582	0.8	-2.8	-8.8	6.62*	14616*	x	+
CC(=O)c1cc(C#N)c(SCc2ccncc2)nc1C	0.334	-0.165	0.9	4.1	1.8	5.61*	8540*	1916	i
C=CCn1c(N2CCCCCC2)nc2c1c(=O)[nH]c(=O)n2C	0.629	-0.7	1.1	6.9	-9.7	6.42*	12744*	1604	+
COc1ccc(-c2nc(CS(=O)CC(=O)NC3CCCc4ccccc43)c(C)o2)cc1OC (stereo not drawn)	-0.475	-1.4	1.7	1.7	4.7	4.44*	9276*	x	+
COCCNc1oc(-c2ccc(C)cc2)nc1C#N	x	x	1.3	-3.5	-1.6	5.06*	5796*	1872	i
COc1ccc(/C(O)=C2/C(=O)C(=O)N(CCCN(C)C)C2c2cccc(Cl)c2)cc1OC (stereo not drawn)	x	x	x	x	x	-0.274	x	x	x
CCn1nnc(-c2ccccc2NC(=O)c2cnccn2)n1	1.13	-0.0467	x	x	x	x	x	x	x

Screening results: PubChem, several laboratories
